Test results as given in PubChem BioAssay (NCI).
This is part of a sample that, as a whole, favours compounds with a hit. Of some 79,000 tested, about 15% had one in any assay. Values without a mark were called inactive. Active and inactive are the calls of the source. Cut-off read from the data, not from the text of the source: active = growth inhibition above about 70%; inactive = the rest.

Key:
[1] = NCI Yeast Anticancer Drug Screen. Data for the rad52 strain (AID 147);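 note: 0% = growth of vehicle-treated control cultures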; conditions: S. cerevisiae rad52 mutant growth inhibition, stronger effect = higher value
Summary of the method: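 Yeast strain carrying a DNA damage repair alteration was exposed to test compounds. Growth inhibition was measured relative to vehicle-treated controls.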

[2] = NCI Yeast Anticancer Drug Screen. Data for the wt1 strain (AID 149);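 note: 0% = growth of vehicle-treated wt1 cultures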; conditions: S. cerevisiae wt1 strain (SPY 50644) growth inhibition, stronger effect = higher value
Summary of the method: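 Readout: yeast growth inhibition, normalised to vehicle controls, in the wt1 strain exposed to test compounds.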

[3] = NCI Yeast Anticancer Drug Screen. Data for the rad50EPP+ strain (AID 151);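 note: 0% = growth of vehicle-treated control cultures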; conditions: S. cerevisiae rad50 mutant strain, stronger effect = higher value
Summary of the method: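 Yeast strain carrying rad50 alteration (rad50EPP+) exposed to compounds; growth inhibition measured relative to vehicle-treated controls.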

[4] = NCI Yeast Anticancer Drug Screen. Data for the mgt1 strain (AID 153); conditions: S. cerevisiae mgt1 mutant growth inhibition, stronger effect = higher value
Summary of the method: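 Yeast mgt1 strain (DNA repair/cell-cycle alteration panel) exposed to compounds; growth inhibition measured relative to vehicle-treated controls.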

[5] = NCI Yeast Anticancer Drug Screen. Data for the rad50 strain (AID 155);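 note: 0% = growth of vehicle-only cultures of the same strain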; conditions: S. cerevisiae rad50 strain growth inhibition, stronger effect = higher value
Summary of the method: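 Compounds were tested on a yeast strain with an engineered DNA damage repair alteration; the reported value is growth inhibition normalised to vehicle treatment.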

[6] = NCI Yeast Anticancer Drug Screen. Data for the mec2-1 strain (AID 157); conditions: S. cerevisiae mec2-1 strain, stronger effect = higher value
Summary of the method: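 mec2-1 yeast strain, carrying an alteration in DNA damage repair or cell cycle control, was exposed to compounds; growth inhibition was measured relative to vehicle-treated controls.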

[7] = NCI Yeast Anticancer Drug Screen. Data for the rad14 strain (AID 159);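 note: 0% = growth of vehicle-treated control cultures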; conditions: S. cerevisiae rad14 strain growth inhibition, stronger effect = higher value
Summary of the method: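 Compound-treated yeast with a defined DNA-repair lesion; growth inhibition normalised to vehicle-treated cultures.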

[8] = NCI Yeast Anticancer Drug Screen. Data for the sgs1 mgt1 strain (AID 161);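 note: 0% = growth of cultures given vehicle only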; conditions: S. cerevisiae sgs1 mgt1 strain, stronger effect = higher value
Summary of the method: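 Yeast cells carrying a defined DNA-repair defect were exposed to test compounds. Growth inhibition was measured relative to vehicle-treated controls.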

[9] = NCI Yeast Anticancer Drug Screen. Data for the cln2 rad14 strain (AID 165);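 note: 0% = growth equal to vehicle treated cultures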; conditions: S. cerevisiae cln2 rad14 strain, stronger effect = higher value
Summary of the method: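 Yeast carrying cln2 and rad14 alterations (cell cycle control and DNA damage repair) were exposed to compounds. Growth inhibition was measured against vehicle-treated controls.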

[10] = NCI Yeast Anticancer Drug Screen. Data for the bub3 strain (AID 167); conditions: S. cerevisiae bub3 mutant strain, stronger effect = higher value
Summary of the method: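 Growth of a checkpoint-deficient yeast mutant is measured after compound exposure. Values represent inhibition relative to vehicle.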

[11] = NCI Yeast Anticancer Drug Screen. Data for the wt2 strain (AID 169);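 note: 0% = growth of vehicle-treated yeast cultures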; conditions: S. cerevisiae wt2 strain growth inhibition, stronger effect = higher value
Summary of the method: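 Yeast cells were exposed to test compounds, and growth inhibition was measured relative to vehicle-treated controls.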

[12] = NCI Yeast Anticancer Drug Screen. Data for the mlh1 strain (AID 171);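 note: 0% = growth of vehicle-treated control cultures of the same strain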; conditions: S. cerevisiae mlh1 strain growth inhibition, stronger effect = higher value
Summary of the method: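 Yeast carrying a defined genetic alteration in DNA damage repair or cell cycle control were exposed to test compounds. Growth inhibition was measured relative to vehicle-treated controls.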

[13] = NCI Yeast Anticancer Drug Screen. Data for the sgs1 strain (AID 173);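 note: 0% = growth of vehicle-only control cultures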; conditions: S. cerevisiae sgs1 mutant, stronger effect = higher value
Summary of the method: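 Yeast mutant strains carrying defined defects in DNA damage repair or cell cycle control were exposed to test compounds. Growth inhibition was scored against vehicle-treated controls.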

[14] = NCI Yeast Anticancer Drug Screen. Data for the mlh1 rad18 strain (AID 175); conditions: S. cerevisiae mlh1 rad18 strain growth inhibition, stronger effect = higher value
Summary of the method: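 Growth inhibition of the yeast strain was measured after compound exposure and expressed relative to vehicle-treated controls. The strain carries defined defects in DNA damage repair.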

[15] = NCI Yeast Anticancer Drug Screen. Data for the rad18 strain (AID 177); conditions: S. cerevisiae rad18 mutant growth inhibition, stronger effect = higher value
Summary of the method: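 Yeast carrying a defined DNA damage repair alteration were exposed to compounds. Growth inhibition was expressed relative to vehicle-treated controls.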

[16] = at 5.0 µM (retest, dose inferred, filed as 0.5)
[17] = at 50.0 µM (retest, dose inferred, filed as 5.0)

## CC(C)NCCCNc1c2ccccc2nc2cccc([N+](=O)[O-])c12
[1]; at 1.2 µM
  growth inhibition: 93% (active)
[1]; at 3.7 µM
  growth inhibition: 96% (active)
[1]; at 11.0 µM
  growth inhibition: 97% (active)
[1]; at 33.0 µM
  growth inhibition: 97% (active)
[1]; at 100.0 µM
  growth inhibition: 97% (active)
[2]; at 1.2 µM
  growth inhibition: 13%
[2]; at 3.7 µM
  growth inhibition: 57%
[2]; at 11.0 µM
  growth inhibition: 88% (active)
[2]; at 33.0 µM
  growth inhibition: 96% (active)
[2]; at 100.0 µM
  growth inhibition: 97% (active)
[3]; at 1.2 µM
  growth inhibition: 86% (active)
[3]; at 3.7 µM
  growth inhibition: 93% (active)
[3]; at 11.0 µM
  growth inhibition: 95% (active)
[3]; at 33.0 µM
  growth inhibition: 96% (active)
[3]; at 100.0 µM
  growth inhibition: 97% (active)
[4]; at 1.2 µM
  growth inhibition: -1%
[4]; at 3.7 µM
  growth inhibition: 38%
[4]; at 11.0 µM
  growth inhibition: 58%
[4]; at 33.0 µM
  growth inhibition: 92% (active)
[4]; at 100.0 µM
  growth inhibition: 96% (active)
[5]; at 1.2 µM
  growth inhibition: 90% (active)
[5]; at 3.7 µM
  growth inhibition: 93% (active)
[5]; [16]
  growth inhibition: 95% (active)
[5]; at 11.0 µM
  growth inhibition: 95% (active)
[5]; at 33.0 µM
  growth inhibition: 96% (active)
[5]; [17]
  growth inhibition: 99% (active)
[5]; at 50.0 µM
  growth inhibition: 83.3% (active)
[5]; at 100.0 µM
  growth inhibition: 97% (active)
[6]; at 1.2 µM
  growth inhibition: 94% (active)
[6]; at 3.7 µM
  growth inhibition: 97% (active)
[6]; [16]
  growth inhibition: 93% (active)
[6]; at 11.0 µM
  growth inhibition: 97% (active)
[6]; at 33.0 µM
  growth inhibition: 98% (active)
[6]; [17]
  growth inhibition: 98% (active)
[6]; at 50.0 µM
  growth inhibition: 86.5% (active)
[6]; at 100.0 µM
  growth inhibition: 98% (active)
[7]; at 1.2 µM
  growth inhibition: 98% (active)
[7]; at 3.7 µM
  growth inhibition: 98% (active)
[7]; at 11.0 µM
  growth inhibition: 97% (active)
[7]; at 33.0 µM
  growth inhibition: 99% (active)
[7]; at 100.0 µM
  growth inhibition: 99% (active)
[8]; [16]
  growth inhibition: 94% (active)
[8]; [17]
  growth inhibition: 98% (active)
[8]; at 50.0 µM
  growth inhibition: 80.8% (active)
[9]; [16]
  growth inhibition: 98% (active)
[9]; [17]
  growth inhibition: 99% (active)
[9]; at 50.0 µM
  growth inhibition: 85.7% (active)
[10]; at 1.2 µM
  growth inhibition: -11%
[10]; at 3.7 µM
  growth inhibition: 53%
[10]; [16]
  growth inhibition: -4%
[10]; at 11.0 µM
  growth inhibition: 90% (active)
[10]; at 33.0 µM
  growth inhibition: 96% (active)
[10]; [17]
  growth inhibition: 99% (active)
[10]; at 50.0 µM
  growth inhibition: 66.8%
[10]; at 100.0 µM
  growth inhibition: 96% (active)
[11]; at 1.2 µM
  growth inhibition: 28%
[11]; at 3.7 µM
  growth inhibition: 74% (active)
[11]; at 11.0 µM
  growth inhibition: 94% (active)
[11]; at 33.0 µM
  growth inhibition: 97% (active)
[11]; at 100.0 µM
  growth inhibition: 97% (active)
[12]; at 1.2 µM
  growth inhibition: 28%
[12]; at 3.7 µM
  growth inhibition: 75% (active)
[12]; at 11.0 µM
  growth inhibition: 91% (active)
[12]; at 33.0 µM
  growth inhibition: 95% (active)
[12]; at 100.0 µM
  growth inhibition: 96% (active)
[13]; at 1.2 µM
  growth inhibition: 92% (active)
[13]; at 3.7 µM
  growth inhibition: 94% (active)
[13]; at 11.0 µM
  growth inhibition: 96% (active)
[13]; at 33.0 µM
  growth inhibition: 97% (active)
[13]; at 100.0 µM
  growth inhibition: 98% (active)
[14]; [16]
  growth inhibition: 97% (active)
[14]; [17]
  growth inhibition: 99% (active)
[14]; at 50.0 µM
  growth inhibition: 77% (active)
[15]; at 1.2 µM
  growth inhibition: 97% (active)
[15]; at 3.7 µM
  growth inhibition: 96% (active)
[15]; at 11.0 µM
  growth inhibition: 97% (active)
[15]; at 33.0 µM
  growth inhibition: 97% (active)
[15]; at 100.0 µM
  growth inhibition: 97% (active)
